In the library only some 11% were active in any assay of this set; here they are far more common.
CBFb-RUNX1 inh = blocks binding between human CBF-beta and RUNX1; Q01196+Q13951; AlphaScreen CBFb-His/RUNX1-biotin binding, biochemical; Potency, µM (highest dose often 59.8 µM), most hits filed as inhibitors; 230,000 tested, under 10 active; AID 1477
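CBFb-His/RUNX1-biotin, 30 nM each, preincubated 20 min RT; compound 15 min RT; Ni + streptavidin beads 50 ng each, 90 min RT; AlphaScreen read.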
HttQ103 aggreg = mutant huntingtin aggregation inhibition; PC12 HttQ103-GFP aggregates, Acumen cytometry, 40 h; Potency, µM (highest dose often 46.1 µM), hits mostly inhibitors; actives 1.1% (n = 220,000); AID 1688; note: nearly all actives have a fitted effect of over 60% in size
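Aggregate formation scored by laser-scanning cytometer (488 excitation, 500–530 emission) in lysed PC12 cells expressing Q103-GFP after 100 nM tebufenozide induction; library tested in dose series, with ATPLite reagent added in the multiplex.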
HTT cytoprotect = protects HTT-Q103 PC12 cells, measured by ATP. PC12 HTT-Q103 induced, cytoprotection, ATP luminescence, 40 h. Potency, µM (titrated, usually from 56.4 µM), usual class: activators. actives 0.14% (n = 230,000). AID 1471; note: nearly all actives have a fitted effect of over 45% in size
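Readout: ATPlite luminescence (ATP level). Model: stable PC12, inducible Htt exon1 Q103-GFP. Inducer: tebufenozide, 100 nM final. Compounds: dose series. No G418 in medium.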
HPGD block = blocks human HPGD enzyme activity; Potency, µM, usual class: inhibitors; actives 4.3% (n = 150,000); P15428; purified HPGD, NADH fluorescence kinetic, PGE2 substrate; active = well fitted inhibition curve with a large enough effect, not every such curve was filed as active; inconclusive = small, poorly fitted or top-dose-only effect, or another doubt; inactive = no such curve, though single readings can be large or run the other way
Target sequence (P15428 whole entry, looked up): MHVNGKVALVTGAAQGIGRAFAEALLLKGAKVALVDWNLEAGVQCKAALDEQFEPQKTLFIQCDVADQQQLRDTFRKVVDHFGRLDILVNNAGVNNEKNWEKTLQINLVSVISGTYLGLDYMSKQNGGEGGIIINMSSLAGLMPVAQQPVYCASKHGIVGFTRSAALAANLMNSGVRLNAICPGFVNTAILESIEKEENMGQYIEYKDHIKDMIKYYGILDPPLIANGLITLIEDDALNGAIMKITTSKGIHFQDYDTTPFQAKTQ
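20 nM HPGD preincubated 15 min at room temperature with compound in 50 mM Tris-HCl pH 8, 0.01% Tween 20. Started with 1 mM NAD+ and 30 uM prostaglandin E2; NADH fluorescence (360/450 nm) read 5 times over 30-s intervals, last minus first.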
ALDH1A1 block = ALDH1A1 (human) enzyme inhibition. P00352. Purified ALDH1A1, NADH fluorescence, propionaldehyde substrate. Potency, µM (doses to about 75.3 µM), usual class: inhibitors. actives 7.3% (n = 220,000); active = well fitted inhibition curve with a large enough effect, not every such curve was filed as active; inconclusive = small, poorly fitted or top-dose-only effect, or another doubt; inactive = no such curve, though single readings can be large or run the other way
Target sequence (P00352 whole entry, looked up): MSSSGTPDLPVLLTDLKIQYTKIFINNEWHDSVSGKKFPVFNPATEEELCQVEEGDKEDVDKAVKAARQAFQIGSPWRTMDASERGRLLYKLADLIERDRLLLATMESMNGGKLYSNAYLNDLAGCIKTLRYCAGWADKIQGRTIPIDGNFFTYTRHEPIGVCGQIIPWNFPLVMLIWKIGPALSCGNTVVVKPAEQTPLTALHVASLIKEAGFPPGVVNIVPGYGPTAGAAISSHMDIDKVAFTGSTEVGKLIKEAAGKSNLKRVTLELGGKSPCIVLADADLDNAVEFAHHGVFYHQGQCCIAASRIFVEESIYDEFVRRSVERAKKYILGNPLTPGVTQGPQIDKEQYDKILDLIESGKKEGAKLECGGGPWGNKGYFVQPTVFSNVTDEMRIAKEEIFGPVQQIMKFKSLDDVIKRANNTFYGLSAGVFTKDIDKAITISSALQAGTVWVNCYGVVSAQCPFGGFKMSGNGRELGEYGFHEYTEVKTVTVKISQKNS
PNC assembly inh = inhibitors of perinucleolar compartment assembly. activity change (PNC), negative = inhibition, % at 10 µM. PC3M PTB-GFP, PNC prevalence imaging, 16 h; stronger effect = lower value. actives 3.1% (n = 140,000);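 active = readout at or below -70, meaning at least 70% loss of cells showing the perinucleolar compartment, a nuclear body marking cancer cells; inconclusive = readout between -30 and a set limit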
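Compounds are pinned in duplicate onto adhered PC3M cells stably expressing GFP-tagged PTB and incubated 16 h at 37 C. Cells are then fixed, nuclei stained with Hoechst, and PNC-positive cells counted.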
A number is an active result; [ ] = another dose, or the depositor's remark. Unless noted, calls come from the whole dose curve; as a rule, active = well fitted curve in the direction sought with a large enough effect; inconclusive = small, poorly fitted or top-dose-only effect, or another doubt; inactive = no such curve, though single readings can be large; an effect the other way counts as inactive or inconclusive.

How did CC(C)=C1C2CCC1C1C(=O)N(c3nc(-c4ccc(F)cc4)c(C)s3)C(=O)C21 (configuration not stated) do in these assays?
CBFb-RUNX1 inh: inactive; HttQ103 aggreg: inactive; HTT cytoprotect: inactive; HPGD block: inactive; ALDH1A1 block: inconclusive; PNC assembly inh: inactive

What do the screens show for `COC(=O)c1sccc1NC(=O)CSc1ccccc1NS(=O)(=O)c1ccccc1Cl`?
CBFb-RUNX1 inh: inactive; HttQ103 aggreg: inactive; HTT cytoprotect: inactive[10 µM]; HPGD block: inactive; ALDH1A1 block: 7.1µM; PNC assembly inh: inactive

Results for COc1ccccc1NC(=O)c1ccccc1NS(=O)(=O)c1cccs1 ?
CBFb-RUNX1 inh: inactive; HttQ103 aggreg: inactive; HTT cytoprotect: inactive[10 µM]; ALDH1A1 block: inactive

Results for NC(=O)C1CCN(C(=O)CSc2nc3ccccc3o2)CC1 ?
CBFb-RUNX1 inh: inactive; HttQ103 aggreg: inactive; HTT cytoprotect: inactive[10 µM]; HPGD block: inactive; ALDH1A1 block: inactive; PNC assembly inh: -128

Results for Cc1ccc2[nH]c(=O)c(C(c3nnnn3CC3CCCO3)N3CCCc4ccccc43)cc2c1 (configuration not stated) ?
CBFb-RUNX1 inh: inactive; HttQ103 aggreg: inactive; HTT cytoprotect: inactive; HPGD block: inactive; ALDH1A1 block: 12.6µM; PNC assembly inh: inconclusive

How did S=c1[nH]nc(-c2ccc3ccccc3n2)n1-c1ccccc1Cl do in these assays?
CBFb-RUNX1 inh: inactive; HttQ103 aggreg: inactive; HTT cytoprotect: inactive[10 µM]; HPGD block: 10µM; ALDH1A1 block: inactive; PNC assembly inh: inactive

What do the screens show for `C/C(=N/NC(=O)c1cccc(C)c1)c1c(O)cc(C)oc1=O`?
CBFb-RUNX1 inh: inactive; HttQ103 aggreg: inactive; HTT cytoprotect: inactive[10 µM]; HPGD block: inactive; ALDH1A1 block: 32µM; PNC assembly inh: -100

Results for Cc1cc(C)cc(NC(=O)CCNS(=O)(=O)c2ccc3c(c2)oc(=O)n3C)c1 ?
CBFb-RUNX1 inh: inactive; HttQ103 aggreg: inactive; HTT cytoprotect: inactive[10 µM]; HPGD block: inactive; ALDH1A1 block: inactive; PNC assembly inh: -100

What do the screens show for `COc1ccccc1N(C)S(=O)(=O)c1ccc(C(=O)OCC(=O)c2c[nH]c3ccccc23)cc1`?
CBFb-RUNX1 inh: inactive; HttQ103 aggreg: inactive; HTT cytoprotect: inactive[0.074 µM]; HPGD block: inactive; ALDH1A1 block: inactive; PNC assembly inh: inactive

How did Oc1ccc(N2CCN(C(c3ccccn3)c3nnnn3C3CCCC3)CC2)cc1 (configuration not stated) do in these assays?
CBFb-RUNX1 inh: inactive; HttQ103 aggreg: inactive; HTT cytoprotect: inactive[10 µM]; HPGD block: inactive; ALDH1A1 block: 25µM; PNC assembly inh: inactive

How did CC(=O)NC(=S)Nc1ccc(NC(=O)COc2ccc(C(C)C)cc2)cc1 do in these assays?
CBFb-RUNX1 inh: inactive; HttQ103 aggreg: inactive; HPGD block: inactive; ALDH1A1 block: inconclusive; PNC assembly inh: inactive

Results for c1ccc(-c2nn3c(-c4ccco4)nnc3s2)nc1 ?
CBFb-RUNX1 inh: inactive; HttQ103 aggreg: inactive; HTT cytoprotect: inactive; HPGD block: inactive; ALDH1A1 block: 24µM; PNC assembly inh: inactive

Results for Nc1ncnc2c1ncn2[C@@H]1O[C@H](COP(=O)(O)OP(=O)(O)OP(=O)(O)OP(=O)(O)OC[C@@H]2O[C@H](n3cnc4c(N)ncnc43)[C@@H](O)[C@@H]2O)[C@H](O)[C@H]1O ?
CBFb-RUNX1 inh: inactive; HPGD block: inactive; ALDH1A1 block: inactive

Results for CC(=O)n1cc([C@H]2C=C(C(=O)N3CCN(Cc4ccccc4)CC3)O[C@@H](OCCCCO)C2)c2ccccc21 ?
CBFb-RUNX1 inh: inactive; HttQ103 aggreg: inactive[9.22 µM]; HTT cytoprotect: inactive[10 µM]; ALDH1A1 block: 28.2µM

What do the screens show for `CC1CCN(C(=O)CSc2nnc(-c3cccnc3)n2C2CCCCC2)CC1`?
CBFb-RUNX1 inh: inactive; HttQ103 aggreg: inactive; HTT cytoprotect: inactive; HPGD block: 22.4µM; ALDH1A1 block: inconclusive; PNC assembly inh: inactive

What do the screens show for `Cc1ccc(C(=O)N2CCN(c3cc(=O)[nH]nc3-c3ccccc3)CC2)cc1`?
CBFb-RUNX1 inh: inactive; HttQ103 aggreg: inactive; HTT cytoprotect: inactive; HPGD block: inactive; ALDH1A1 block: 15.8µM; PNC assembly inh: inactive

What do the screens show for `CSc1nc(N2CCOCC2)c2c3c(sc2n1)CCC3`?
CBFb-RUNX1 inh: inactive; HttQ103 aggreg: inactive; HTT cytoprotect: inactive; HPGD block: inactive; ALDH1A1 block: inactive; PNC assembly inh: inconclusive

Results for COC(=O)C1=C(C)N(Cc2ccccc2)[C@]23O[C@](C(=O)OC)(C(=O)N2C1c1ccccc1)C1CCOC(=O)C13 (some centres not stated) ?
CBFb-RUNX1 inh: inactive[13.1 µM]; HTT cytoprotect: inactive[10 µM]; ALDH1A1 block: inactive[13.5 µM]

What do the screens show for `CN(C)c1ccc(C(=C2C=CC(=[N+](C)C)C=C2)c2ccc(N(C)C)cc2)cc1`?
HttQ103 aggreg: inconclusive; HTT cytoprotect: inactive; HPGD block: inactive; ALDH1A1 block: inactive

How did O=C(Nc1cccc2cccnc12)[C@@H]1[C@@H](C(=O)O)[C@H]2CC[C@@H]1O2 do in these assays?
HTT cytoprotect: inactive[10 µM]; HPGD block: inactive; ALDH1A1 block: inactive[13.5 µM]

How did CCOC(=O)CN1C(=O)S/C(=C/C=C/c2ccc(N(C)C)cc2)C1=O do in these assays?
CBFb-RUNX1 inh: inactive; HttQ103 aggreg: inconclusive; HTT cytoprotect: inactive[10 µM]; HPGD block: inactive; ALDH1A1 block: 25µM; PNC assembly inh: inactive

Results for CNc1nc(C)nc(N/N=C/c2ccccc2)n1 ?
CBFb-RUNX1 inh: inactive; HttQ103 aggreg: inactive[9.22 µM]; HTT cytoprotect: inactive[10 µM]; ALDH1A1 block: 12.6µM

What do the screens show for `Cc1ccc(NC(=O)CN2C(=O)NC3(CCC(C)CC3)C2=O)c(Cl)c1` (configuration not stated)?
CBFb-RUNX1 inh: inactive; HttQ103 aggreg: inactive; HTT cytoprotect: inactive; HPGD block: inactive; ALDH1A1 block: inactive; PNC assembly inh: -126.9

What do the screens show for `CCOc1ccc(-n2cnnn2)cc1S(=O)(=O)Nc1c(C)cccc1C`?
CBFb-RUNX1 inh: inactive; HttQ103 aggreg: inactive; HTT cytoprotect: inactive; HPGD block: 14µM; ALDH1A1 block: inactive; PNC assembly inh: inconclusive

How did COc1ccc(N(C(=O)CCl)C(C(=O)NC2CCCCC2)c2cccnc2)cc1 (configuration not stated) do in these assays?
CBFb-RUNX1 inh: inactive; HttQ103 aggreg: 22µM; HTT cytoprotect: inactive[10 µM]; HPGD block: inactive; ALDH1A1 block: inactive; PNC assembly inh: inactive

How did O=C(O)CSc1nc(-c2cccs2)cc(C(F)(F)F)n1 do in these assays?
CBFb-RUNX1 inh: inactive; ALDH1A1 block: inactive

Results for O=C(O)c1cn(-c2ccc(N3CCCC3)c(F)c2)c2c(F)c(F)c(F)cc2c1=O ?
CBFb-RUNX1 inh: inactive; HttQ103 aggreg: inactive; HTT cytoprotect: inactive; ALDH1A1 block: 16µM

How did COc1ccc(C2=NOC(C(=O)NCc3ccco3)C2)cc1 (configuration not stated) do in these assays?
CBFb-RUNX1 inh: inactive; HttQ103 aggreg: inactive; HTT cytoprotect: inactive; HPGD block: inconclusive; ALDH1A1 block: 22µM; PNC assembly inh: inactive

Results for CN(C)c1ncnc2ccc(-c3ccccc3C(F)(F)F)cc12 ?
HTT cytoprotect: inactive; ALDH1A1 block: inconclusive

Source: PubChem (National Center for Advancing Translational Sciences (NCATS))
